Only some compounds are listed: those with a hit (about 1.9% of all), similar ones and a draw of the others.
BJeLR viability: MLPCN primary cell-based screen for lethality selective to Ras in HRASV12 cells; inhibition, % (no concentration beside the values); 300,000 compounds, 0.17% hits; BJeLR (HRASV12) viability, CellTiter-Glo ATP luminescence, 48 h; AID 1554, 2009; in the data active means inhibition above about 50%
RecA intein inh: Mtb RecA intein splicing inhibitors, primary screen, biochemical, fluorescence, HTS; 290,000 compounds, 0.75% hits; inhibition, % (test concentration not listed); AID 2221, 2009; cell-free RecA intein splicing; in the data active means inhibition above about 30%;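 further: 0% = vehicle wells and 100% = reference inhibitor control wells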
Target sequence (P9WHJ3 whole entry, looked up): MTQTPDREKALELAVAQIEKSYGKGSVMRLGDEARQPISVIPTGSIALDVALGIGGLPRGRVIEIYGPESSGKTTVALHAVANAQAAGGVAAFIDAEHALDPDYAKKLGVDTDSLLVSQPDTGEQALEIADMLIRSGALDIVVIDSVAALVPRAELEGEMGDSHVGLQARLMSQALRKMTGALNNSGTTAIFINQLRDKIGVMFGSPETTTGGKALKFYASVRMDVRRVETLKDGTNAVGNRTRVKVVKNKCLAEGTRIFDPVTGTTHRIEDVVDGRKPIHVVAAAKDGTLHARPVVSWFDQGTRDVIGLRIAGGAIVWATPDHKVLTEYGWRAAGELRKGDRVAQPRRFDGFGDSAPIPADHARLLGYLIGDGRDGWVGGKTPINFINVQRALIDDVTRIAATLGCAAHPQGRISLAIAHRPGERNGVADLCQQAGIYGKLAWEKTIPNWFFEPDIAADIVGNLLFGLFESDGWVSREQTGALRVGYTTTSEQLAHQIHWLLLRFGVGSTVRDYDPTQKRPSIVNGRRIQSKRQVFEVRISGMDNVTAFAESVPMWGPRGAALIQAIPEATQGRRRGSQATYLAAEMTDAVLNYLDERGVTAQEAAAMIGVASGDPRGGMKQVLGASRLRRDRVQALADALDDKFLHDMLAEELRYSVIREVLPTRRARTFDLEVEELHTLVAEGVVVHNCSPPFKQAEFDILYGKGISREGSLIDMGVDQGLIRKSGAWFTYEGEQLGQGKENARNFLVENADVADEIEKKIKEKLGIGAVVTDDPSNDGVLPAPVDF
PfHsp40 yeast: rescue of yeast from PfHsp40 toxicity, primary screen, S. cerevisiae, ATP luminescence; S. cerevisiae expressing PfHsp40, growth rescue; growth rescue, % at 12.5 µM; 340,000 compounds, 0.68% hits; in the data active means growth rescue above about 28%, passing the limit was not always enough;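 further: yeast W303a lacking pdr1 and pdr3 grown in galactose medium; growth measured after three days at 30 °C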
PriA SSB inh: inhibitors of Klebsiella pneumoniae PriA binding to SSB C-terminal tail, primary screen, biochemical, AlphaScreen; inhibition, % at 33 µM; PriA–SSB C-terminal tail interaction (Klebsiella pneumoniae); 430,000 compounds, 0.6% hits; AlphaScreen SSBct-PriA binding, biotinylated peptide; in the data active means inhibition mostly above about 37%, no sharp cut-off; inactive means mostly below about 20%;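 further: plate controls were negative control peptide for no effect and reference peptide for full effect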
PrPC surface inh: inhibitors of human cell surface prion protein PrPC, primary screen, cell-based, TR-FRET | Major prion protein (Homo sapiens), P04156 | TR-FRET read-out | inhibition, % at 13.8 µM | 370,000 compounds, 0.43% hits | AID 720596, 2013; in the data active means inhibition above about 24%; further: 0% = median of the test wells and 100% = reference compound wells
PrP 5UTR inh: inhibition of PrP 5' UTR reporter expression; 340,000 compounds, 0.35% hits; AID 488862, 2010; cell-based PrP 5' UTR mRNA reporter, plate reader; inhibition, % (test concentration not listed); in the data active means inhibition above about 52%; further: 0 = median of the neutral control wells
PrPC TRFRET cf: confirmation of inhibitors of cell surface human prion protein, confirmation, cell-based, TR-FRET | shares compounds with PrPC surface inh | AID 743200, 2013 | 1,500 compounds, 65% hits | cell surface PrPC level | inhibition, % at 13.8 µM; in the data active means inhibition above about 25%
LD9 tox: cytotoxicity in LD9 cells, cytotoxicity control for cell surface PrPc inhibitor project, cell-based, luminescence, high throughput; shares compounds with PrPC surface inh; luminescence viability; inhibition, % at 13.8 µM; 1,500 compounds, 29% hits; AID 743201, 2013; in the data active means inhibition above about 9.5%
Active calls of the source: *; . = not tested or not shown.

SMILES	BJeLR viability	RecA intein inh	PfHsp40 yeast	PriA SSB inh	PrPC surface inh	PrP 5UTR inh	PrPC TRFRET cf	LD9 tox
COc1ccc(NC(=O)c2ccc(S(=O)(=O)c3ccc(C)c(C)c3)nc2)c(OC)c1	.	.	.	-1	.	.	.	.
C/C(C=NNC(=O)CN1CCN(Cc2ccccc2)CC1)=C\c1ccco1	.	.	.	0	.	.	.	.
COc1ccc(C(=O)NCc2ccc3c(c2)cc(C)n3C)cc1OC	-2	2	-2	-1	45*	30	8	-1
CCCCOCCCNc1ncnc2c1[nH]c1ccccc12	-2	2	0	-9	31*	-14	24*	17*
COc1ccc(-c2cc(=Nc3ccc(C)cc3)c3ccccc3o2)cc1	-2	4	3	10	-7	10	.	.
CCCCCCCCCCCCCCCC[n+]1cccc2ccccc21	.	.	6	16	40*	10	51*	55*
Cc1cc(SCC(=O)NC2CCCC2)nc2ccccc12	-8	-1	0	7	28*	-2	39*	-3
Cc1cc2cc(CNC(=O)c3ccc(S(=O)(=O)N4CCCCC4)cc3)ccc2n1C	4	7	0	-7	39*	-3	21	-8
COc1cc(N2C(=O)NC3CC2(C)Oc2ccccc23)cc(OC)c1OC (stereo unspecified)	3	-1	-2	-7	33*	-13	3	-7
C[C@H](Oc1ccccc1)C(=O)NCc1cccnc1-c1ccsc1	.	.	.	-8	.	.	.	.
O=C(Nc1ccccc1)Nc1ccc(-n2ccc(C(F)(F)F)n2)cc1	-7	1	-1	-10	26*	-70	22	9.9*
O=S(=O)(Nc1cccnc1)c1ccc(Br)c2ccccc12	-12	0	-1	-5	36*	-16	43*	-5
Cc1cc(C(=O)CSc2nc3ccccc3[nH]2)c(C)n1CC1CCCO1 (stereo unspecified)	10	-4	-1	11	44*	9	34*	38*
COc1ccccc1CNc1nc(Nc2cccc(-c3cnco3)c2)c2sccc2n1	.	.	.	.	25*	.	33*	35*
CC(C)(C)c1[nH]nc2c1C(c1ccccc1OC(=O)N1CCOCC1)C(C#N)=C(N)O2 (stereo unspecified)	-4	.	0	-10	-1	-38	.	.
O=C(Cn1cnc2nc(N3CCOCC3)sc2c1=O)Nc1ccc(Cl)cc1C(F)(F)F	.	.	.	-13	.	.	.	.
COc1cc(C2NC(=O)c3ccccc3O2)ccc1OC(C)C (stereo unspecified)	-6	1	-1	6	7	-21	.	.
CC(=NNc1nc2ccccc2o1)c1cc2ccccc2cn1	.	.	0	41*	27*	17	32*	49*
Cc1ccc(S(=O)(=O)N=S(C)c2ccccc2)cc1 (stereo unspecified)	.	.	.	-11	.	.	.	.
CN1CCN(S(=O)(=O)c2ccc(N3CCN(c4ccc(O)cc4)CC3)c([N+](=O)[O-])c2)CC1	15	-6	-2	17	-36	-6	.	.
CC(=O)Nc1cc2ccccc2oc1=O	11	-2	-1	-5	-2	-9	.	.
Cn1nc(C(F)(F)F)c(/C=N/OC(=O)c2ccccc2Cl)c1SCc1ccccc1Cl	-9	5	-1	.	70*	-18	82*	-3
CN(C)C(CNS(=O)(=O)c1ccc(F)cc1)c1cccs1 (stereo unspecified)	.	.	.	8	.	.	.	.
Cc1cc(Br)c(OCc2ccc(C(=O)N/N=C/c3ccc[nH]3)cc2)c(Br)c1	.	.	0	.	26*	36	52*	65*
Cc1cc2cccc(C)c2nc1SCC(=O)NNC(=O)c1ccco1	9	-2	-1	15	55*	-34	65*	-5
SMILES	BJeLR viability	RecA intein inh	PfHsp40 yeast	PriA SSB inh	PrPC surface inh	PrP 5UTR inh	PrPC TRFRET cf	LD9 tox
Cc1ccccc1-c1nnc2n1N=C(c1ccc(O)c(O)c1)CS2	.	.	.	.	-8	.	.	.
CC(=O)N1CCCc2cc(S(=O)(=O)N3CCCC(C(=O)N4CCN(c5cc(C)ccc5C)CC4)C3)ccc21 (stereo unspecified)	9	10	1	-4	25*	12	21	9.3*
CCc1ccc(NC(=O)C2CCCN(S(=O)(=O)c3ccc4c(c3)CCCN4C(C)=O)C2)cc1 (stereo unspecified)	10	-3	0	1	25*	-13	37*	9
NS(=O)(=O)c1cccc(NC(=O)CSc2ncnc3ccccc23)c1	-2	11	0	-4	37*	-10	36*	-8
COc1ccc(OCC(=O)NN=Cc2ccncc2)cc1	.	.	.	-2	.	.	.	.
CC(O)(CNC(=O)c1ccc2ncsc2c1)c1ccco1 (stereo unspecified)	.	.	.	-8	.	.	.	.
O=C(NC1CCCCN(Cc2cccc(C(F)(F)F)c2)C1=O)c1ccc(COc2ccccc2)cc1 (stereo unspecified)	.	.	.	.	26*	.	25*	5
CC(Cc1ccoc1)NC(=O)Nc1cccc(Cl)c1 (stereo unspecified)	.	.	.	-10	.	.	.	.
COc1ccccc1NC(=O)C(=O)NCC1CCN(C(C)C)CC1	.	.	.	-4	.	.	.	.
Cc1ccc(C=NNC(=O)c2c(-c3ccccc3)noc2C)o1	.	.	.	3	.	.	.	.
CNC(=O)c1c2c(nc3ccc(Br)cc13)CCCC2	-4	2	-2	-10	25*	-3	35*	-4
Cc1nonc1NC(=O)CSc1nc(C2CCCCC2)nc2ccccc12	0	26	2	-13	50*	-33	53*	-12
COc1cc(/C=N/NC(=O)c2cncc(Br)c2)cc([N+](=O)[O-])c1O	-5	9	-1	.	6	-25	.	.
CC#CCOC(=O)c1c(C)nc2sc3c(c2c1N)CCC(O)C3 (stereo unspecified)	.	.	14	-4	42*	-20	27*	12*
Cc1nc(-n2cccc2)sc1C(=O)N1CC(n2cc(-c3ccccc3)nn2)C1	.	.	.	-1	.	.	.	.
Cc1csc(NC(=O)c2cc3c(C)nn(Cc4ccccc4Cl)c3s2)n1	-5	-2	-1	-16	33*	-7	24	-1
O=C(CSc1nc(Cc2ccccc2)nc2ccccc12)Nc1ccc2c(c1)OCCO2	6	2	-2	-1	31*	-21	71*	-9

Assay outcomes deposited in PubChem BioAssay by several laboratories.
